Results as given in PubChem BioAssay.
“And” between values parts separate entries of the source, which are not always exact repeats. Equal values may be shown once. For some assays here: Measured potencies and affinities stand elsewhere. The source made the active and inactive calls.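 Rule for the calls, unless noted: active = compounds whose cell count with miR-34 switched on is under 0.7 times the count with it off; inactive = the rest.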

Columns and labels:
[1] = polyglutamine-triggered caspase-3 activation inhibitors, cell-based (AID 1583); conditions: polyglutamine-induced caspase-3 activation, cell assay; stronger effect = higher value;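 tested at 10 µM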
[2] = suppressors of polyQ aggregation in yeast, 75Q-TubU reporter (AID 1593); conditions: Yeast 75Q polyglutamine aggregation reporter
[3] = rescue of polyQ-huntingtin neuronal dysfunction in worms, whole organism, C. elegans mechanosensory neurons, N-terminal huntingtin (AID 1599); conditions: touch response, stronger effect = higher value
[4] = inhibitors of mitochondrial cytochrome c release, biochemical, purified mitochondria (AID 1603); conditions: stronger effect = lower value;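 note: mouse liver mitochondria challenged with calcium chloride; signal normalized to the plate average as 100%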
[5] = inhibitors of polyQ protein aggregation (AID 1604); conditions: polyglutamine-induced protein aggregation inhibition assay; stronger effect = higher value; tested at 2.5 µM
[6] = enhancers of glutamate uptake in motor neurons, MN-1 cell line (AID 1612); conditions: MN-1 motor neuron cells, stronger effect = higher value;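 note: tested at 1 µM final; 0% = mean of DMSO vehicle wells on each plate; positive means more glutamate uptake than control and negative means less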
[7] = reducers of polyQ inclusions in PC12 cells, cell-based, NGF-treated PC12, GFPQ80 (AID 1614); conditions: PC12 NGF-treated GFP-polyQ80 inclusion reduction;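 note: lower means fewer inclusions and 0 means no inclusions at all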
[8] = suppressors of polyglutamine aggregation in yeast, 75Q-TubH (AID 1616); conditions: S. cerevisiae 75Q-TubH polyglutamine aggregation suppression; stronger effect = higher value
[9] = hESC survival regulators, cell-based (AID 493140; call rule not given here;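 note: cells exposed to compounds for four days before counting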); conditions: human embryonic stem cell survival screen; stronger effect = higher value
[10] = liver-stage malaria parasite growth inhibition, primary screen, cell-based, HepG2, luciferase luminescence, HepG2 viability (AID 624349; in the data active = parasite load remaining mostly below about 12%, no sharp cut-off; inactive = mostly above about 10%;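 note: 100% = mean of DMSO negative control wells on the same plate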); conditions: P. berghei liver stage in HepG2, luciferase luminescence, concentration not given here; parasite load remaining: stronger effect = lower value; viability: measured here: HepG2 viability without parasites
[11] = molecular target: 6-phosphogluconate dehydrogenase, decarboxylating (Homo sapiens) (UniProt P52209); assay: 6PGD enzyme inhibitors, primary screen, biochemical, human, recombinant enzyme, NADPH absorbance (AID 1159550;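 active = at least 20% inhibition of 6-phosphogluconate dehydrogenase activity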); conditions: recombinant 6PGD, NADPH absorbance 341 nm; at 10 µM; stronger effect = higher value
[12] = differential killing of epithelial or mesenchymal cells, primary screen, imaging, PC-3E GFP, TEM4-18 mCherry, co-culture (AID 1345086;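 active = compounds killing one labelled cell type while sparing the other, by normalised counts and ratio limits, not self-fluorescent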;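 for all read-outs here: cells exposed to compound for 72 h before imaging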;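 for red/green cell ratio (normalised): normalised mesenchymal count divided by normalised epithelial count so high means epithelial killing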); conditions: imaging cell counts, at 1 µM; for red/green cell ratio (normalised): actives lie on both sides, counts scaled to control wells, 1 = unselective
[13] = sensitizers of A549 cells to miR-34 induction, primary screen, imaging, A549 dox-inducible miR-34, nuclei and caspase counts (AID 1347080); conditions: A549 miR-34 inducible, Hoechst nuclei count, 48 h
[14] = survival rescue of mitochondrial mutant cells in low glucose, primary screen, MELAS cybrids, Rieske KO mouse fibroblasts, CellTiter-Glo (AID 1508586;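 active = mean z-score across replicates of 1.96 or higher in either the MELAS or the Rieske mutant cell line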;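 note: z relative to plate mean and SD of compound and empty wells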)
[15] = molecular target: NAD(+) hydrolase SARM1 (Homo sapiens) (UniProt Q6SZW1); assay: SARM1 TIR NADase inhibitors, cell lysate, NAD-Glo luminescence (AID 1508614;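 active = compound whose remaining NAD level is above about 45 nM, limit read from the data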;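 note: higher remaining NAD means stronger inhibition of SARM1 NADase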); conditions: SAM-TIR HEK293T lysate NADase, at 1 µM, stronger effect = higher value
[16] = molecular target: Mitogen-activated protein kinase 7 (Homo sapiens) (UniProt Q13164); assay: ERK5 transactivation activators in reporter cells, primary screen, cell-based, HTS (AID 1508626;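 active = luciferase signal above three times the same-plate solvent-only control wells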;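 note: luciferase driven by Gal4-ERK5 fusion binding five Gal4 sites before minimal TATA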); conditions: HeLa Gal4-ERK5 transactivation, 18 h, at 5 µM, stronger effect = higher value
[17] = viability rescue of complex I mutant cybrids, primary screen, cell-based, galactose medium, ATP luminescence (AID 1645843;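 active = z-score of at least 1.8 in each of two replicates, scored against plate mean and spread of sample wells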;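 note: positive z means more ATP and so rescue of galactose-driven cybrid death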); conditions: complex I mutant cybrid cells, 72 h, stronger effect = higher value
[18] = circadian clock period modulators, cell-based, LOPAC library, luminescence reporter (AID 2774; call rule not given here;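 note: values are relative to mean of DMSO wells on each plate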); conditions: circadian reporter cells, at 7 µM, actives lie on both sides
[19] = phospholipid biosynthesis inhibitors in animal cells, primary screen, cell-based, LOPAC library, screen 4 (AID 1347384; call rule not given here); conditions: phospholipid biosynthesis inhibition screen, at 10 µM
[20] = measured here: epithelial PC-3E GFP cell survival
[21] = measured here: mesenchymal TEM4-18 mCherry cell survival
[22] = stronger effect = lower value, cell number ratio, induced over uninduced
[23] = measured here: relative caspase fold change +Dox/-Dox
[24] = measured here: total cells with miR-34 induction, stronger effect = lower value
[25] = measured here: total cells without miR-34 induction
[26] = MELAS cybrid survival, CellTiter-Glo 48 h, stronger effect = higher value
[27] = Rieske KO mouse fibroblast survival, CellTiter-Glo 72 h

Chain of Mitogen-activated protein kinase 7 (Homo sapiens) (Q13164 whole entry, looked up, the tested form may be a part): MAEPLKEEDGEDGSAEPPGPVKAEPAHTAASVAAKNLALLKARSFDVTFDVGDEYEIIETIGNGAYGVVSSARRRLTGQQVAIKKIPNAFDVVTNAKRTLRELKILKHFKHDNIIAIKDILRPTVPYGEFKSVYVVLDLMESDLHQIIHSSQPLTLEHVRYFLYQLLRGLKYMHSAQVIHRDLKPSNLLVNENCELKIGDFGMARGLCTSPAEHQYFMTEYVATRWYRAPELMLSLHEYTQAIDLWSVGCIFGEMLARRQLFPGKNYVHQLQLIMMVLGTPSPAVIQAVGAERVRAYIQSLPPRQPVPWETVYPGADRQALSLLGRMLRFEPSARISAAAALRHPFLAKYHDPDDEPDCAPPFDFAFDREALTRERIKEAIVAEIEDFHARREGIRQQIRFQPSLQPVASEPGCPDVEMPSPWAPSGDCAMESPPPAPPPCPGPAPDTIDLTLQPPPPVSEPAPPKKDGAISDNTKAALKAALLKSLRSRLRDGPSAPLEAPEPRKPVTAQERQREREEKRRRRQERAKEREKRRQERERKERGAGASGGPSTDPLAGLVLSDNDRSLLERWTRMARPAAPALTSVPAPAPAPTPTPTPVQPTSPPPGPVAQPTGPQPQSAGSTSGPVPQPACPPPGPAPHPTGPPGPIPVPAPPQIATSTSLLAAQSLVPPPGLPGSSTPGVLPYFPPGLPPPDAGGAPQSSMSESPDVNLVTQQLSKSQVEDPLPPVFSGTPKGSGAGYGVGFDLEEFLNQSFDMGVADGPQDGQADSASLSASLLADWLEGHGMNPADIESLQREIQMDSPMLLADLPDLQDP
Chain of 6-phosphogluconate dehydrogenase, decarboxylating (Homo sapiens) (P52209 whole entry, looked up): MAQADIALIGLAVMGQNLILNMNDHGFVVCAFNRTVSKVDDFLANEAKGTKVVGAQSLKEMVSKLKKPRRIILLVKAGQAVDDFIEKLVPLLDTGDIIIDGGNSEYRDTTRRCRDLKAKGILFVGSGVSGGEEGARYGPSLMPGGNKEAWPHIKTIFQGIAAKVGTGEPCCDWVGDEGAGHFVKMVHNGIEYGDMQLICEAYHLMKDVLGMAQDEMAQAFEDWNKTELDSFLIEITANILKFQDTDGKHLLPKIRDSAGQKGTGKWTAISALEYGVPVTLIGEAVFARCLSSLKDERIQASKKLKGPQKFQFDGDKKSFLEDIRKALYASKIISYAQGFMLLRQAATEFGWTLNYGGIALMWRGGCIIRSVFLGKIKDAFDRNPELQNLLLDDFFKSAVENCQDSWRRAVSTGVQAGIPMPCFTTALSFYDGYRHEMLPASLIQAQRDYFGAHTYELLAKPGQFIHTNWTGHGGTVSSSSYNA
Chain of NAD(+) hydrolase SARM1 (Homo sapiens) (Q6SZW1 whole entry, looked up, the tested form may be a part): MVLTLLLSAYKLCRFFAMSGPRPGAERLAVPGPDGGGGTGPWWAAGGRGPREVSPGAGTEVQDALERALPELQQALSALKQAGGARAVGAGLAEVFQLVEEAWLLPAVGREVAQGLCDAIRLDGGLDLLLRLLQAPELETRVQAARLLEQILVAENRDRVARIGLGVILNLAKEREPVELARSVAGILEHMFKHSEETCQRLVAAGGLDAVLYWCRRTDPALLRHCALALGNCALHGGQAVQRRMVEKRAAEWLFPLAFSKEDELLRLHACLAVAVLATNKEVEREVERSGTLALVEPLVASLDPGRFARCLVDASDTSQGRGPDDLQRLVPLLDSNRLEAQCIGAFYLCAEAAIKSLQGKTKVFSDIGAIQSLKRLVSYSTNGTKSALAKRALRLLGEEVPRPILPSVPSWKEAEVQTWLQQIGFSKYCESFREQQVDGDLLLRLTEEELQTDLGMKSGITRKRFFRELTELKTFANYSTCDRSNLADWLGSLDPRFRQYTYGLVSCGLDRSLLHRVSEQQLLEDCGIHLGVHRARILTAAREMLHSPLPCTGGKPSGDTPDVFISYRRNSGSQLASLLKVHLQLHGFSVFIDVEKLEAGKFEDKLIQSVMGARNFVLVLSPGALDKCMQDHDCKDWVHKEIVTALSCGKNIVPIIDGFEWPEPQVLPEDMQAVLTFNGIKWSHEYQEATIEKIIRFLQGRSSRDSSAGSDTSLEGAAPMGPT

CC(C(=O)O)c1ccc(N2Cc3ccccc3C2=O)cc1 (stereo not drawn)
inhibition [1]: -2.1% | score [2]: 0.89 | rescue above control [3]: -4.46 | cytochrome c release ratio [4]: 1.17 | inhibition of aggregation [5]: 83.7% | glutamate uptake change [6]: -13.2% | inclusion score [7]: 2.5 | aggregation suppression score [8]: 1.02 | survival [9]: 4.83 (inactive) | parasite load remaining [10]: 132% (inactive) and 273% (inactive) and 101% (inactive) | viability [10]: 95.7% and 78.1% and 95.5% | inhibition [11]: -13% (inactive) | red/green cell ratio (normalised) [12]: 1.39 (inactive) | normalised cell number [12, 20]: 0.94 | normalised cell number [12, 21]: 1.31 | fold change [13, 22]: 0.881 (inactive) and 0.915 (inactive) | fold change [13, 23]: 1.39 and 0.964 | cell count [13, 24]: 9440 and 11300 | cell count [13, 25]: 10700 and 12400 | z-score [14, 26]: 0.44 (inactive) | z-score [14, 27]: -0.221 | remaining NAD [15]: 10 nM (inactive) | luciferase signal [16]: 68 AU (inactive)

NC(=O)c1ccc[n+]([C@@H]2O[C@H](COP(=O)([O-])OP(=O)(O)OC[C@H]3O[C@@H](n4cnc5c(N)ncnc54)[C@H](O)[C@@H]3O)[C@@H](O)[C@H]2O)c1
inhibition [1]: 7.61% | score [2]: 1.51 | rescue above control [3]: 2.62 | cytochrome c release ratio [4]: 0.91 | inhibition of aggregation [5]: 63.6% | glutamate uptake change [6]: 28.3% | inclusion score [7]: 2 | aggregation suppression score [8]: 1.51 | parasite load remaining [10]: 87.2% (inactive) and 76.6% (inactive) | viability [10]: 103% and 92.6% | inhibition [11]: 10.6% (inactive) | red/green cell ratio (normalised) [12]: 0.97 (inactive) | normalised cell number [12, 20]: 1.17 | normalised cell number [12, 21]: 1.14 | fold change [13, 22]: 0.824 (inactive) and 0.891 (inactive) | fold change [13, 23]: 1.3 and 1.13 | cell count [13, 24]: 8060 and 11500 | cell count [13, 25]: 9780 and 12900 | z-score [14, 26]: -1.2 (inactive) | z-score [14, 27]: 0.344 | remaining NAD [15]: 183 nM (active) | luciferase signal [16]: 72 AU (inactive)

CN1CCc2c(c3ccccc3n2Cc2ccccc2)C1
inhibition [1]: 13.5% | score [2]: 1.36 | rescue above control [3]: -5.3 | cytochrome c release ratio [4]: 1.12 | inhibition of aggregation [5]: 26.7% | glutamate uptake change [6]: -0.3% | aggregation suppression score [8]: 1.16 | survival [9]: 3.25 (inactive) | parasite load remaining [10]: 52.3% (inactive) and 141% (inactive) and 69.3% (inactive) | viability [10]: 99% and 73.4% and 70.8% | inhibition [11]: 10.8% (inactive) | red/green cell ratio (normalised) [12]: 0.9 (inactive) | normalised cell number [12, 20]: 0.92 | normalised cell number [12, 21]: 0.82 | fold change [13, 22]: 0.847 (inactive) | fold change [13, 23]: 1.16 | cell count [13, 24]: 8940 | cell count [13, 25]: 10600 | z-score [14, 26]: 0.038 (inactive) | z-score [14, 27]: 0.0579 | remaining NAD [15]: 10 nM (inactive)

CC(=O)N1CCN(c2ccc(OCC3CO[C@](Cn4ccnc4)(c4ccc(Cl)cc4Cl)O3)cc2)CC1 (stereo partly drawn)
inhibition [1]: -4.16% | score [2]: 0.15 | rescue above control [3]: 0.92 | cytochrome c release ratio [4]: 1.8 | inhibition of aggregation [5]: 88.5% | glutamate uptake change [6]: -8.61% | aggregation suppression score [8]: 0.126 | parasite load remaining [10]: 15.3% (inactive) and 4.75% (inactive) | viability [10]: 65.5% and 60% | inhibition [11]: -8.94% (inactive) | red/green cell ratio (normalised) [12]: 0.9 (inactive) | normalised cell number [12, 20]: 0.95 | normalised cell number [12, 21]: 0.85 | fold change [13, 22]: 1 (inactive) and 1.02 (inactive) and 0.954 (inactive) | fold change [13, 23]: 2.72 and 0.263 and 1.79 | cell count [13, 24]: 7410 and 7100 and 8230 | cell count [13, 25]: 7380 and 6960 and 8630 | z-score [14, 26]: -0.501 (inactive) | z-score [14, 27]: -0.0671 | z-score [17]: -0.8 (inactive)

CN[C@H](CC(=O)O)C(=O)O
inhibition [1]: 0.95% | score [2]: 1.4 | rescue above control [3]: -9 | cytochrome c release ratio [4]: 0.78 | inhibition of aggregation [5]: 80.3% | glutamate uptake change [6]: -1.67% | inclusion score [7]: 2 | aggregation suppression score [8]: 1.66 | period change [18]: -0.09 h (inactive) | parasite load remaining [10]: 161% (inactive) | viability [10]: 83.1% | inhibition [11]: 6.3% (inactive) | red/green cell ratio (normalised) [12]: 1.02 (inactive) | normalised cell number [12, 20]: 1.12 | normalised cell number [12, 21]: 1.15 | fold change [13, 22]: 1.06 (inactive) | fold change [13, 23]: 0.738 | cell count [13, 24]: 10900 | cell count [13, 25]: 10300 | outcome [19]: inactive | luciferase signal [16]: 56 AU (inactive) | z-score [17]: 0.495 (inactive)

NCCCCN=C(N)N
period change [18]: 0.06 h (inactive) | parasite load remaining [10]: 166% (inactive) | viability [10]: 87.2% | inhibition [11]: -2.27% (inactive) | red/green cell ratio (normalised) [12]: 0.84 (inactive) | normalised cell number [12, 20]: 1.01 | normalised cell number [12, 21]: 0.85 | fold change [13, 22]: 1.06 (inactive) | fold change [13, 23]: 2.32 | cell count [13, 24]: 10300 | cell count [13, 25]: 9670 | outcome [19]: inactive | luciferase signal [16]: 64 AU (inactive) | z-score [17]: 0.245 (inactive)

COc1ccc(-c2cc(=O)c3c(OC)c(OC)c(OC)c(OC)c3o2)cc1
inhibition [11]: -8.06% (inactive) | red/green cell ratio (normalised) [12]: 1.11 (inactive) | normalised cell number [12, 20]: 1.14 | normalised cell number [12, 21]: 1.26 | fold change [13, 22]: 0.921 (inactive) | fold change [13, 23]: 0.924 | cell count [13, 24]: 6760 | cell count [13, 25]: 7340 | z-score [14, 26]: -0.525 (inactive) | z-score [14, 27]: 0.0182 | luciferase signal [16]: 100 AU (inactive)

NCCSSCCN
inhibition [1]: 34.8% | score [2]: 1.31 | rescue above control [3]: -5.12 | cytochrome c release ratio [4]: 1.22 | inhibition of aggregation [5]: 47.1% | glutamate uptake change [6]: 15.5% | inclusion score [7]: 2 | aggregation suppression score [8]: 1.2 | period change [18]: -0.055 h (inactive) | parasite load remaining [10]: 165% (inactive) | viability [10]: 85.4% | inhibition [11]: 7.72% (inactive) | red/green cell ratio (normalised) [12]: 0.92 (inactive) | normalised cell number [12, 20]: 1.09 | normalised cell number [12, 21]: 1.01 | fold change [13, 22]: 1.02 (inactive) | fold change [13, 23]: 2.84 | cell count [13, 24]: 10300 | cell count [13, 25]: 10100 | outcome [19]: inactive | luciferase signal [16]: 76 AU (inactive) | z-score [17]: -0.04 (inactive)

NC(=O)CC[C@H](N)C(=O)O
period change [18]: -0.065 h (inactive) | inhibition [11]: -0.19% (inactive) | red/green cell ratio (normalised) [12]: 0.89 (inactive) and 1.18 (inactive) | normalised cell number [12, 20]: 1.22 and 0.97 | normalised cell number [12, 21]: 1.08 and 1.13 | fold change [13, 22]: 0.981 (inactive) and 0.937 (inactive) | fold change [13, 23]: 0.852 and 0.867 | cell count [13, 24]: 10400 and 8420 | cell count [13, 25]: 10600 and 8990 | outcome [19]: inactive | remaining NAD [15]: 10 nM (inactive) | luciferase signal [16]: 40 AU (inactive) | z-score [17]: 0.01 (inactive)

NCCCCC(=O)O
period change [18]: 0.155 h (inactive) | parasite load remaining [10]: 89.3% (inactive) | viability [10]: 71.9% | inhibition [11]: -7.89% (inactive) | red/green cell ratio (normalised) [12]: 0.85 (inactive) | normalised cell number [12, 20]: 1.1 | normalised cell number [12, 21]: 0.94 | fold change [13, 22]: 1 (inactive) | fold change [13, 23]: 1.48 | cell count [13, 24]: 10300 | cell count [13, 25]: 10300 | outcome [19]: inactive | luciferase signal [16]: 52 AU (inactive) | z-score [17]: 0.885 (inactive)

C[N+](C)(C)CC(O)CC(=O)O (stereo not drawn)
inhibition [1]: 0.15% | score [2]: 1.34 | rescue above control [3]: -5.96 | cytochrome c release ratio [4]: 0.99 | inhibition of aggregation [5]: 88.8% | glutamate uptake change [6]: -5.62% | inclusion score [7]: 2 | aggregation suppression score [8]: 1.39 | parasite load remaining [10]: 33.4% (inactive) | viability [10]: 63.9% | inhibition [11]: -11.2% (inactive) | red/green cell ratio (normalised) [12]: 0.84 (inactive) | normalised cell number [12, 20]: 0.96 | normalised cell number [12, 21]: 0.81 | fold change [13, 22]: 0.835 (inactive) | fold change [13, 23]: 0.677 | cell count [13, 24]: 6370 | cell count [13, 25]: 7640 | z-score [14, 26]: -0.35 (inactive) | z-score [14, 27]: -0.217 | luciferase signal [16]: 24 AU (inactive)
